Measured values as given in the supplement of paper PMC6522484.
± gives the standard deviation of the averaged measurements.

Assays:
DLD1 [1] = assay: cell viability (CellTiter-Glo) relative to plate median (fraction of plate median); higher = more viable cells; details: 10 µM, treatment time 24 h
Outline: (§1)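 Reporter and viability luminescence were measured in colorectal cancer cells stably carrying lentiviral TCF/Wnt firefly luciferase reporters. The cells were exposed to kinase inhibitor library compounds at a final 10 µM for 24 h, starting 24 h after seeding in 384-well plates. Each well was normalised to the plate median (webcellHTS2, additive, no log transformation), and two independent replicates were averaged.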

HCT116 [2] = assay: as above; details: 10 µM; treatment time 24 h; reporter: TCF4/Wnt
Outline: as §1

SW480 [3] = assay: as above; details: 10 µM; treatment time 24 h; reporter: 7TFP
Outline: as §1

DLD1 [4] = assay: TCF/Wnt firefly luciferase reporter signal relative to plate median (fraction of plate median); higher = higher Wnt reporter signal; details: 10 µM, treatment time 24 h
Outline: as §1

HCT116 [5] = assay: as above; details: 10 µM; treatment time 24 h; reporter: TCF4/Wnt
Outline: as §1

SW480 [6] = assay: as above; details: 10 µM; treatment time 24 h; reporter: 7TFP
Outline: as §1

| SMILES | cell viability (DLD1 [1]; reporter: 7TFP) | cell viability (DLD1 [1]; reporter: TCF4/Wnt) | cell viability (HCT116 [2]) | cell viability (SW480 [3]) | TCF/Wnt firefly luciferase reporter signal (DLD1 [4]; reporter: 7TFP) | TCF/Wnt firefly luciferase reporter signal (DLD1 [4]; reporter: TCF4/Wnt) | TCF/Wnt firefly luciferase reporter signal (HCT116 [5]) | TCF/Wnt firefly luciferase reporter signal (SW480 [6]) |
| --- | --- | --- | --- | --- | --- | --- | --- | --- |
| CN1CCN(c2ccc3nc(-c4c(N)c5c(F)cccc5[nH]c4=O)[nH]c3c2)CC1 [Dovitinib (TKI-258)] | 0.901 ± 0.18 | 0.908 ± 0.033 | 0.748 ± 0.27 | 1.02 ± 0.11 | 1.26 ± 0.23 | 1.3 ± 0.092 | 0.97 ± 0.042 | 1.39 ± 0.6 |
| CNC(=O)c1nn(C)c2c1C(C)(C)Cc1cnc(Nc3ccc(N4CCN(C)CC4)cc3)nc1-2 | 1.02 ± 0.2 | 0.941 ± 0.049 | 0.659 ± 0.18 | 1.14 ± 0.099 | 0.274 ± 0.088 | 0.3665 ± 0.0035 | 0.146 ± 0.022 | 0.845 ± 0.096 |
| NC1(Cc2ccc(Cl)cc2)CCN(c2ncnc3[nH]ccc23)CC1 | 1.18 ± 0.05 | 1.105 ± 0.0071 | 0.787 ± 0.073 | 1.02 ± 0.035 | 1.03 ± 0.045 | 0.886 ± 0.078 | 1.02 ± 0.32 | 1.01 ± 0.11 |
| Nc1nc(N)c2nc(-c3cccc(O)c3)c(-c3cccc(O)c3)nc2n1 | 1.06 ± 0.035 | 1.02 ± 0.029 | 1.22 ± 0.035 | 0.959 ± 0.025 | 1.08 ± 0.071 | 1.17 ± 0.057 | 1.23 ± 0.11 | 1.04 ± 0.14 |
| O=C(Nc1cccc(Nc2ncc(Br)c(NCCc3cnc[nH]3)n2)c1)N1CCCC1 | 1.07 ± 0.05 | 1.02 ± 0.071 | 0.932 ± 0.016 | 1.16 ± 0.05 | 1.74 ± 0.31 | 1.39 ± 0.38 | 1.97 ± 0.11 | 1.33 ± 0.13 |
| C#Cc1cccc(Nc2ncnc3cc(OCCOC)c(OCCO)cc23)c1 [OSI-420 (Desmethyl Erlotinib)] | 0.993 ± 0.038 | 0.954 ± 0.011 | 1.075 ± 0.0071 | 0.987 ± 0.047 | 0.826 ± 0.023 | 0.927 ± 0.12 | 0.465 ± 0.3 | 0.668 ± 0.39 |
| O=c1c(O)c(-c2ccc(O)c(O)c2)oc2cc(O)cc(O)c12 [Quercetin (Sophoretin)] | 1.19 ± 0.035 | 1.02 ± 0.046 | 1.23 ± 0.092 | 0.92 ± 0.013 | 1.07 ± 0.014 | 1.04 ± 0.035 | 1.16 ± 0.071 | 0.978 ± 0.073 |
| CCN(CC)CCCCNc1ncc2cc(-c3cc(OC)cc(OC)c3)c(NC(=O)NC(C)(C)C)nc2n1 | 0.835 ± 0.052 | 1.01 ± 0.028 | 1.055 ± 0.0071 | 1.1 ± 0.071 | 0.702 ± 0.073 | 0.698 ± 0.073 | 0.781 ± 0.058 | 1.04 ± 0.18 |
| COc1cccc2cc(-c3nc([C@H]4CC[C@H](C(=O)O)CC4)n4ncnc(N)c34)[nH]c12 | 1.03 ± 0.093 | 1.02 ± 0.056 | 0.816 ± 0.0042 | 1.19 ± 0.11 | 0.442 ± 0.061 | 0.449 ± 0.098 | 0.6105 ± 0.00071 | 0.83 ± 0.069 |
| OCCn1cc(-c2cnc3nnn(Cc4ccc5ncccc5c4)c3n2)cn1 | 1.16 ± 0.035 | 1.01 ± 0.071 | 1.09 ± 0.028 | 0.905 ± 0.029 | 1.1 ± 0.11 | 1.07 ± 0.13 | 1.25 ± 0.028 | 1.05 ± 0.042 |
| O=C1NC(=O)C(=Cc2ccc(-c3ccc(F)cc3)o2)S1 (stereo in doubt) | 1.08 ± 0.11 | 1.11 ± 0.064 | 1.09 ± 0.11 | 0.937 ± 0.1 | 1.25 ± 0.021 | 1.55 ± 0.16 | 1.29 ± 0.38 | 1.1 ± 0.13 |
| c1ccc2c(-c3cnn4cc(-c5ccc(N6CCNCC6)cc5)cnc34)ccnc2c1 | 0.666 ± 0.25 | 0.874 ± 0.093 | 0.62 ± 0.14 | 0.8895 ± 0.0064 | 1.02 ± 0.014 | 1.08 ± 0.18 | 0.634 ± 0.3 | 1.35 ± 0.11 |
| O=C(O)[C@]1(Cc2cccc(Nc3nccs3)n2)CC[C@@H](Oc2cccc(Cl)c2F)CC1 | 1.08 ± 0.092 | 1.02 ± 0.014 | 0.959 ± 0.057 | 1.14 ± 0.014 | 0.824 ± 0.061 | 0.857 ± 0.2 | 0.568 ± 0.44 | 0.742 ± 0.0071 |
| FC(F)(F)c1ccc(/C=C/c2nc(COc3ccc(CCCCn4ccnn4)cc3)co2)cc1 [Mubritinib (TAK 165)] | 0.979 ± 0.03 | 0.946 ± 0.09 | 0.771 ± 0.032 | 0.911 ± 0.1 | 1 ± 0.094 | 0.984 ± 0.023 | 0.639 ± 0.23 | 0.816 ± 0.49 |
| O=C1Nc2ccccc2/C1=C1/Nc2ccccc2C1=O [Indirubin] | 0.941 ± 0.044 | 0.819 ± 0.025 | 1.09 ± 0.13 | 0.862 ± 0.034 | 1.44 ± 0.057 | 1.2 ± 0.31 | 0.935 ± 0.054 | 1.08 ± 0.042 |
| C[C@]1(O)C[C@@H](c2nc(-c3ccc4ccc(-c5ccccc5)nc4c3)c3c(N)nccn32)C1 [Linsitinib (OSI-906)] | 0.876 ± 0.018 | 0.856 ± 0.15 | 0.82 ± 0.0099 | 0.995 ± 0.021 | 1.11 ± 0.078 | 1.33 ± 0.23 | 1.29 ± 0.12 | 1.27 ± 0.057 |
| CCS(=O)(=O)N1CC(CC#N)(n2cc(-c3ncnc4[nH]ccc34)cn2)C1 | 1.025 ± 0.0071 | 1.02 ± 0.021 | 1.22 ± 0.092 | 0.943 ± 0.0014 | 1.09 ± 0.16 | 0.764 ± 0.18 | 0.974 ± 0.11 | 0.985 ± 0.021 |
| CN(C)C/C=C/C(=O)Nc1cc2c(Nc3ccc(F)c(Cl)c3)ncnc2cc1O[C@H]1CCOC1 [Afatinib (BIBW2992)] | 0.916 ± 0.074 | 0.843 ± 0.0092 | 0.635 ± 0.19 | 1.18 ± 0.042 | 0.292 ± 0.089 | 0.407 ± 0.0014 | 0.131 ± 0.091 | 0.447 ± 0.19 |
| C=CC(=O)Nc1cccc(Oc2nc(Nc3ccc(N4CCN(C)CC4)cc3)ncc2Cl)c1 | 0.968 ± 0.045 | 1.045 ± 0.0071 | 0.894 ± 0.16 | 1.07 ± 0.085 | 0.79 ± 0.067 | 0.969 ± 0.12 | 1.18 ± 0.42 | 0.834 ± 0.39 |
| COc1ccc(S(=O)(=O)N(C(C)=O)c2ccccc2/C=C/c2cc[n+]([O-])cc2)cc1 | 0.982 ± 0.14 | 1.17 ± 0.14 | 0.619 ± 0.28 | 1.14 ± 0.085 | 0.725 ± 0.03 | 1 ± 0.14 | 0.278 ± 0.0071 | 0.7 ± 0.083 |
